Assay [1] is described as follows: binders of probe aFSTL3 on microarray, primary screen, stem cell growth factor project, biochemical, small-molecule microarray, fluorescence 635/667 (AID 1064).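 Also: measures binding of the biotinylated anti-FSTL3 antibody to printed compounds.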 Conditions: higher = more signal.
Assay [2] in a line: binders from COS7 lysate, DM2A8 probe, primary screen, torsin A project, cell lysate, small-molecule microarray, fluorescence 635/667 (AID 1065). Conditions: higher = more signal, COS7 lysate expressing mutant human TOR1A.
Assay [3] in a line: binders of probe aFGF2 on microarray, primary screen, stem cell growth factor project, biochemical, small-molecule microarray, fluorescence 635/667 (AID 1067).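 Also: measures binding of biotinylated aFGF2 protein to printed compounds on slides; z-score merges feature fluorescence and signal-to-noise across triplicate slides.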 Conditions: higher = more signal.
Assay [4] in a line: binders of probe aFGF10 on microarray, primary screen, stem cell growth factor project, biochemical, small-molecule microarray, fluorescence 635/667 (AID 1071).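 Also: score merges 667 nm spot intensity and signal to noise from triplicate slides.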 Conditions: higher = more signal.
Assay [5] concerns the target Neurogenic locus notch homolog protein 2 (Homo sapiens) (UniProt Q04721). The assay can be described thus: Notch2 binders on small-molecule microarrays, primary screen, biochemical, small-molecule microarray, 635 nm fluorescence, stem cell growth factors (AID 1073). Particulars: Notch2 binding, higher = more signal.
Assay [6] has as its target Pro-neuregulin-1, membrane-bound isoform (Homo sapiens) (UniProt Q02297). The assay can be described thus: NRG1 binders on small-molecule microarrays, primary screen, psychiatric disease protein project, biochemical, small-molecule microarray, fluorescence 635/667 (AID 1075).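 Also: score combines 667 nm spot fluorescence with signal to noise.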 Particulars: NRG1 binding, 635 nm fluorescence, higher = more signal.
For assay [7], the system named is Neuregulin-1 EGF-like domain. The assay is described as follows: binders of neuregulin-1 EGF-like domain, primary screen, biochemical, small-molecule microarray, 635 nm fluorescence (AID 1081).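 Also: binding of the protein to compounds printed on small-molecule microarray slides.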 Conditions: small-molecule microarray binding, higher = more signal.
Assay [8] can be described thus: FRG1 promoter luciferase signal modulators, primary screen, FRG1 inhibition for FSHD, cell-based, C2C12 myotubes, firefly/Renilla luciferase, luminescence (AID 1084). Conditions: higher = more signal, called active from +8 up or from −8 down.
Assay [9] is described as follows: binders of probe aFST on microarray, primary screen, stem cell growth factor project, biochemical, small-molecule microarray, fluorescence 635/667 (AID 1086).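 Also: score merges 667 nm fluorescence with signal-to-noise of each printed compound spot.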 Particulars: higher = more signal.
Assay [10] is described as follows: binders of probe aHhip on microarray, primary screen, stem cell growth factor project, biochemical, small-molecule microarray, fluorescence 635/667 (AID 1087).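 Also: score merges spot fluorescence at 667nm with spot signal to noise ratio.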 Particulars: higher = more signal.
The subject of assay [11] is PRMT1 (protein arginine N-methyltransferase 1). The assay is described as follows: PRMT1 binders on small-molecule microarrays, primary screen, biochemical, small-molecule microarray, 635 nm fluorescence (AID 1088).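 Also: binding of Prmt1 protein to compounds spotted on small-molecule microarray slides.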 Particulars: small-molecule microarray binding, higher = more signal.
A short description of assay [12]: yeast growth modulation, basal conditions, primary screen, YJM789 clinical isolate, OD600, 24 h (AID 1089).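 Also: growth of clinical yeast isolate S. cerevisiae YJM 789 seeded 1000 cells per well; test concentration not given here.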 Conditions: S. cerevisiae YJM789 growth, higher = more signal, called active from +8 up or from −8 down.
A short description of assay [13]: fission yeast growth modulation, primary screen, strain 972, OD600, 24 h, no modulator (AID 1090).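 Also: basal condition with compound alone and no growth modifier present; test concentration not given here.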 Particulars: S. pombe 972 growth, higher = more signal, called active from +8 up or from −8 down.
Assay [14] is described as follows: S. cerevisiae growth modulation with rapamycin, primary screen, strain BY4716, OD600, 96 h (AID 1091). Also: test concentration not given here. Conditions: higher = more signal, called active from +8 up or from −8 down.
For assay [15], the target named is Torsin-1A-interacting protein 2 (Homo sapiens) (UniProt Q8NFQ8). The assay can be described thus: LULL1 binders on small-molecule microarray, primary screen, cell lysate, human LULL1 lysate, 635/667 nm fluorescence (AID 1092).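 Also: probe is lysate of COS7 cells overexpressing human LULL1; score merges per-feature 667 nm fluorescence with signal-to-noise.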 Conditions: hLULL1 lysate binding, 635 nm fluorescence, higher = more signal.
Chain of Torsin-1A-interacting protein 2 (Homo sapiens) (Q8NFQ8 whole entry, looked up): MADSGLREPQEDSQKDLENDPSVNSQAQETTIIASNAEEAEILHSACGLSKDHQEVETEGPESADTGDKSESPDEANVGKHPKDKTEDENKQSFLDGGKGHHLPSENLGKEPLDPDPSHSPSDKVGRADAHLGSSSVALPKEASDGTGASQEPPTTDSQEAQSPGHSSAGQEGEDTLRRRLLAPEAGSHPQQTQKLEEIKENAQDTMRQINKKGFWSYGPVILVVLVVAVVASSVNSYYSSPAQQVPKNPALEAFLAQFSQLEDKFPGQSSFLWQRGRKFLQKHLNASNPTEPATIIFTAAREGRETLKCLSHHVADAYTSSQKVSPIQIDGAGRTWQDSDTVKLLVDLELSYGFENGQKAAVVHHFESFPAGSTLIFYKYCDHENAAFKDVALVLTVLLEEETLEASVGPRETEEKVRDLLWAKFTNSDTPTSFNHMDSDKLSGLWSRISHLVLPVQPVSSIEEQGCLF
Assay [16] is described as follows: E. coli growth modulation, two-sided OD650, primary screen, E. coli filamentation project, strain DRC41, 24 h (AID 1093).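 Also: MC1000 strain lacking acrAB efflux and sulA so SOS filamentation is blocked; test concentration not given here.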 Conditions: OD650, 24 h, higher = more signal, called active from +8 up or from −8 down.
Assay [17] is described as follows: small-molecule microarray binders of probe aLefty2, primary screen, biochemical, biotinylated probe, 635/667 nm fluorescence (AID 1094).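 Also: score merges spot fluorescence near 667 nm with spot signal-to-noise ratio.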 Particulars: higher = more signal.
Assay [18] concerns Noggin (protein binding on small-molecule microarray). The assay can be described thus: Noggin binders on small-molecule microarray, primary screen, biochemical, 635/667 nm fluorescence (AID 1095).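 Also: score merges 667 nm feature fluorescence with signal to noise over triplicate slides.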 Conditions: 635 nm fluorescence, higher = more signal.
In assay [19] the target is Neurogenic locus notch homolog protein 3 (Homo sapiens) (UniProt Q9UM47). The assay can be described thus: NOTCH3 binders on small-molecule microarray, primary screen, biochemical, 635/667 nm fluorescence (AID 1096). Particulars: NOTCH3 binding, 635 nm fluorescence, higher = more signal.
Chain of Neurogenic locus notch homolog protein 3 (Homo sapiens) (Q9UM47 whole entry, looked up): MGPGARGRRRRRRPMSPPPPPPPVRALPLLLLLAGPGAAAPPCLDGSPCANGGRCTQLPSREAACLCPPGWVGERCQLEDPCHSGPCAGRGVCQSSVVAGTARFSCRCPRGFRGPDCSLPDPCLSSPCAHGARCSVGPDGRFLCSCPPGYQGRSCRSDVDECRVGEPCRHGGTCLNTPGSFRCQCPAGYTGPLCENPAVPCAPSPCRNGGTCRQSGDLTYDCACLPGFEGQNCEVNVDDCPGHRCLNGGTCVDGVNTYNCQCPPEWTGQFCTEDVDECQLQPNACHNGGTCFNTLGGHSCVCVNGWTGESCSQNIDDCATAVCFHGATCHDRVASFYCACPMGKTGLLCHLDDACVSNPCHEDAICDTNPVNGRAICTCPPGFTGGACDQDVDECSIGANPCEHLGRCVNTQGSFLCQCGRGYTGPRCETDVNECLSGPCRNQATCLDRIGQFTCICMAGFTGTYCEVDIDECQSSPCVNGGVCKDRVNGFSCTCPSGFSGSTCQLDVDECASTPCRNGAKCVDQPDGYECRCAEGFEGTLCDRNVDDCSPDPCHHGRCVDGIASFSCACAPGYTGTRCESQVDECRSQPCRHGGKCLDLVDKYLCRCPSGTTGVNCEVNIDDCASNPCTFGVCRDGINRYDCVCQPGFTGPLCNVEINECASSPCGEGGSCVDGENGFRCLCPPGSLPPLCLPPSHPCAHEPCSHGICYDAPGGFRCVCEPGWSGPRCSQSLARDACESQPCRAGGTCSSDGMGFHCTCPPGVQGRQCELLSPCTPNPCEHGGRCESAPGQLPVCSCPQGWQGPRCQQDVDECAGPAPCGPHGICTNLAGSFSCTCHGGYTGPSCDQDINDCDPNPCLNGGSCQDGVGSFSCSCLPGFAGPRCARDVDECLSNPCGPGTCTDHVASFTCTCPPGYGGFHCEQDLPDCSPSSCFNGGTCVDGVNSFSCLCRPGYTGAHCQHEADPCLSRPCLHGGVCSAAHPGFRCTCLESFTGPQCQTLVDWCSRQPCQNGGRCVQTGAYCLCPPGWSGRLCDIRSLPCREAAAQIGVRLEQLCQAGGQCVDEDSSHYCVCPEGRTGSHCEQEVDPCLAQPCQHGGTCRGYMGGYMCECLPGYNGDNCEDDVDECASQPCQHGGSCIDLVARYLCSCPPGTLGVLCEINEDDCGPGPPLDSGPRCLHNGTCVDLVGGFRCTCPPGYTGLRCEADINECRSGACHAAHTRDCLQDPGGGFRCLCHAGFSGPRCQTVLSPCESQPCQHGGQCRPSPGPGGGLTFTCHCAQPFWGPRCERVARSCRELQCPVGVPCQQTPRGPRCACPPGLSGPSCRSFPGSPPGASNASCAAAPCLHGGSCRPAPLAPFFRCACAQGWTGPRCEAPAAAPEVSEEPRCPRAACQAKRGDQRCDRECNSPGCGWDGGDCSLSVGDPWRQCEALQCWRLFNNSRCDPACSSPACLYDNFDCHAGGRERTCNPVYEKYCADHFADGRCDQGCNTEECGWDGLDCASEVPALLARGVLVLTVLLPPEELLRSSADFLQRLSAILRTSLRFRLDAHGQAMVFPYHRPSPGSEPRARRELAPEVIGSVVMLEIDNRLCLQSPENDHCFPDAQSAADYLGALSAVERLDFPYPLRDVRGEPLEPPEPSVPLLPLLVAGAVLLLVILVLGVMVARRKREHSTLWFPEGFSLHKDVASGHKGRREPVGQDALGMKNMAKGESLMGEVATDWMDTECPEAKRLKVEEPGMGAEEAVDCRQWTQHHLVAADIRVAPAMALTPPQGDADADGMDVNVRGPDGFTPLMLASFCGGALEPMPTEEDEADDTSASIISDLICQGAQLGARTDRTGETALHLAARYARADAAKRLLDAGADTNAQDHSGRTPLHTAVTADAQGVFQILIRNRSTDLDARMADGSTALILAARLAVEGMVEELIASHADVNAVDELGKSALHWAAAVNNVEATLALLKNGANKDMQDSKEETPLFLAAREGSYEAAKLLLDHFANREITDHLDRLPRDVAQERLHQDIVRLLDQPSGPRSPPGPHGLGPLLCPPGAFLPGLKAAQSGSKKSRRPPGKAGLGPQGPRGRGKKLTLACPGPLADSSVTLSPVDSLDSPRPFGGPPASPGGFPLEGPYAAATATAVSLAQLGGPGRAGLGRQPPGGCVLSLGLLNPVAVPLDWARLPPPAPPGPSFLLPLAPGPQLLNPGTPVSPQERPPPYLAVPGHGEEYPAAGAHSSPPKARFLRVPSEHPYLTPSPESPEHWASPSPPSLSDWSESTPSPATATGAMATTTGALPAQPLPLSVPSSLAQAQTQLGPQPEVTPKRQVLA
The nature of assay [20]: small-molecule microarray binders of probe aEGFR, primary screen, biochemical, biotinylated probe, 635/667 nm fluorescence (AID 1097).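 Also: probe is a biotinylated anti-EGFR antibody binding compounds printed on slides; score combines fluorescence near 667 nm and signal to noise of each spot.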 Conditions: higher = more signal.

Calls of active or inactive are those of the source.

Chain of Pro-neuregulin-1, membrane-bound isoform (Homo sapiens) (Q02297 whole entry, looked up, the tested form may be a part, canonical isoform): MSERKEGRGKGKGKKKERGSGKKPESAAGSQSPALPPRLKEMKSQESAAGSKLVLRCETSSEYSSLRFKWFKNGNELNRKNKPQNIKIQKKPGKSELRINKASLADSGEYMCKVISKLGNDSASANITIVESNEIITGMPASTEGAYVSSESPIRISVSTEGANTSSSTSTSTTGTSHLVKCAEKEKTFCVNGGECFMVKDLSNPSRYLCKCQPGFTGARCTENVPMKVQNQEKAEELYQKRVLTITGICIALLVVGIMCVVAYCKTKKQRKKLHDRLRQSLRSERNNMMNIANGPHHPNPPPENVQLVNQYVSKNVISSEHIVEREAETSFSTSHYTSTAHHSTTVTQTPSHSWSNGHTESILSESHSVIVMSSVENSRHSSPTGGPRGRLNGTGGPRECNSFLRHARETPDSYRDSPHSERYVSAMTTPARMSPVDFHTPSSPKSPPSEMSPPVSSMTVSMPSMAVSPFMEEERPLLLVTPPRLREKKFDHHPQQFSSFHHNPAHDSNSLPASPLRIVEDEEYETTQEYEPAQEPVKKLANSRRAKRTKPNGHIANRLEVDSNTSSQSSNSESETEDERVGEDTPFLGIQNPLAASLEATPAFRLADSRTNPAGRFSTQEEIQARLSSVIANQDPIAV

As for `C=C(C)[C@@H]1CC=C(C(O)C2C=CC3C(=O)N(C)C(=O)C3N2Nc2ccc([N+](=O)[O-])cc2[N+](=O)[O-])CC1` (stereo not given in full), the composite z-score in assay [1] is 0.661; in assay [2], 0.294; in assay [3], -0.144; in assay [4], 0.431; in assay [5] it was 1.68; in assay [6], 1.74. Moreover, the composite z-score in assay [7] was 1.36; in [9], 1.46; in [10] it was -0.0003; in assay [11], 1.32; in assay [15] it was 3.52; in assay [17] it was 0.519. Moreover, the composite z-score turned out to be 0.263 in assay [18], 1.07 in assay [19] and 0.358 in assay [20]. Besides, the z-score is 0.404 (inactive) in assay [8]; 0.513 (inactive) in assay [12]; 1.79 (inactive) in [13]; 0.966 (inactive) in assay [14]; -0.476 (inactive) in [16].

As to `C=CCC(OC(C)=O)[C@@H]1[C@@H](N(Cc2ccc(-c3ccccc3)cc2)C(=O)c2cccc3ccccc23)c2cc(OCCCO)ccc2N1C(=O)Cc1ccc(OC)cc1` (stereo not given in full), the composite z-score was 0.0714 in assay [1]; -0.205 in assay [2]; -0.108 in [3]; -0.234 in assay [4]; -0.559 in assay [5]; -0.229 in [6]. Moreover, the composite z-score in assay [7] was -0.757; in assay [9], 0.165; in [10], 3.52; in assay [11] it was -0.159; in assay [15], -0.203; in [17], 0.0748. For the same compound, the values for the composite z-score in [18], in assay [19] and in [20] were 0.417, -0.477 and 0.122, respectively. Further, the z-score is -0.72 (inactive) in [8]; -0.774 (inactive) in [12]; 0.0643 (inactive) in [13]; -0.631 (inactive) in [14]; -1.09 (inactive) in assay [16].

As for `C=C(CCCC)C(=O)CC[C@H](OC(=O)c1ccccc1-c1ccccc1C(=O)O)c1ccc(OCCO)cc1`, the composite z-score was -0.441 in [1]; 1.06 in assay [2]; -0.0876 in [3]; 0.315 in [4]; -0.181 in assay [5]; 1.13 in assay [6]. Moreover, the composite z-score is 1.19 in assay [7]; 0.393 in assay [9]; -0.236 in assay [10]; 0.636 in assay [11]; 1.65 in [15]; -0.0563 in assay [17]. Moreover, the composite z-score was 1.43 in assay [18], 0.171 in [19] and -0.0197 in [20]. Moreover, the z-score in [8] is -0.62 (inactive); in assay [12], -0.338 (inactive); in [13] it was -1.48 (inactive); in assay [14] it was -1.88 (inactive); in [16], 0.836 (inactive).

Consider `C=CCOC(=O)[C@H]1[C@@H]2C(=O)O[C@@H](c3ccccc3)[C@@H](c3ccccc3)N2[C@@H](c2ccc(OCCOC(=O)[C@@H]3C[C@@H]4C(=O)N[C@@H](CCCCNC(C)=O)C(=O)N4[C@@H]3c3cccc(OCCO)c3)cc2)[C@]12C(=O)Nc1ccccc12`, for which the composite z-score in assay [1] was 0.125; in assay [2], 1.67; in assay [3], -0.024; in [4], 0.489; in assay [5] it was 0.717; in [6], 1.19. For the same compound, the composite z-score in [7] is 1.3; in assay [9], 0.324; in assay [10], -0.0994; in assay [11], 1.54; in assay [15], 2.36; in assay [17] it was 0.0636. Further, the composite z-score in assay [18] is 1.34; in [19], 1.06; in assay [20], -0.0103. For the same compound, the z-score in assay [8] was 1.26 (inactive); in assay [12], 0.591 (inactive); in assay [13] it was 0.633 (inactive); in assay [14], 2.18 (inactive); in [16] it was -0.471 (inactive).

`CCN(CC)c1ccc(N2CC=CC34O[C@@H]5C=CCCOC(=O)C5[C@H]3C(=O)N(C(C)CO)[C@@H]4C2=O)cc1` (stereo not given in full): the composite z-score in [1] was 0.221; in assay [2] it was 0.864; in assay [3] it was -0.0627; in assay [4] it was -0.227; in assay [5] it was -0.371; in [6], 0.415. Moreover, the composite z-score in assay [7] is 1.36; in [9], -0.0426; in [10], -0.34; in assay [11], 1.05; in assay [15], 2.11; in assay [17] it was 0.0815. Moreover, the composite z-score in [18] is 0.524; in [19] it was 0.61; in assay [20] it was -0.0702. The z-score is 0.725 (inactive) in [8]; -1.01 (inactive) in assay [12]; -1.6 (inactive) in assay [13]; -0.399 (inactive) in [14]; -0.42 (inactive) in assay [16].

(Values after PubChem BioAssay.)
